Experimental data published in PubChem BioAssay AID1671190 (National Center for Advancing Translational Sciences (NCATS), 2021).
About 6,100 (1.1%) of roughly 580,000 compounds were called active. Not shown: some 15% with an inconclusive outcome. The list comes from a sample in which actives are over-represented; it also holds similar structures and randomly drawn compounds. Unmarked numbers belong to inactive results. The call rests on the fitted dose curve; in most records, active means well fitted inhibition curve with a large enough effect; inconclusive means small, poorly fitted or top-dose-only effect, or another doubt; inactive means no such curve, though single readings can be large or run the other way.

biological target: Polyunsaturated fatty acid lipoxygenase ALOX12 (Homo sapiens) (UniProt P18054); experiment: Primary qHTS assay for inhibitors of human arachidonate 12S-lipoxygenase (ALOX12): Round 2; details: purified 12hLO, xylenol orange hydroperoxide absorbance; series mostly up to 108 µM; activity change, negative = inhibition: at the top concentration
Sequence (P18054 whole entry, looked up): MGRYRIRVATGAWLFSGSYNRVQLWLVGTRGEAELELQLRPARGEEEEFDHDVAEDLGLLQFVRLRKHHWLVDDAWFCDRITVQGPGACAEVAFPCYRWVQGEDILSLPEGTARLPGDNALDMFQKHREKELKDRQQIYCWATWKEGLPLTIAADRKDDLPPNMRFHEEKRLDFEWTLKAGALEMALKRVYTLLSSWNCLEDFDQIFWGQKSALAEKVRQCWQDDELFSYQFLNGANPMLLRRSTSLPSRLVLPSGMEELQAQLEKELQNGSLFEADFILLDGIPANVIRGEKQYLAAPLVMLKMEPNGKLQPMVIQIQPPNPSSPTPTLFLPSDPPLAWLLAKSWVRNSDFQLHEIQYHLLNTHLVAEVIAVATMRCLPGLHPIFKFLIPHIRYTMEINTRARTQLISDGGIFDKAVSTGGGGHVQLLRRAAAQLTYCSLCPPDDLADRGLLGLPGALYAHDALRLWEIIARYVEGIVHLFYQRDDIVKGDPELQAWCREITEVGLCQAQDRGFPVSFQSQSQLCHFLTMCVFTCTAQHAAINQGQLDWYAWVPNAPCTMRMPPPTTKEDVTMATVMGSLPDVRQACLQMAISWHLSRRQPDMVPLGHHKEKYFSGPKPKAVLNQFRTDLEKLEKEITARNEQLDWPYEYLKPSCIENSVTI
How it was run: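 Purified human 12hLO (150 nM final) in 25 mM Hepes, 0.01% Triton X-100, pH 7.0 was preincubated 15 min at room temperature with compound. Then 40 uM arachidonic acid was added, 30 min. Hydroperoxide was read by Fe-XO absorbance ratio 573/405 nm.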
On the % scale 0 is the no-effect control and ±100 the full control effect; potency means the concentration at half of the fitted maximal effect.

Row | SMILES | activity change, negative = inhibition | Potency
1 | CCC(=C/c1sc2ccc3ccccc3c2[n+]1C)/C=C1\Sc2ccc3ccccc3c2N1C | – | 39.8 µM (active)
2 | c1ccc(-c2noc(-c3ccco3)n2)cc1 | 1.51% | –
3 | N#Cc1c(-c2ccc(F)cc2)cc(C2CC2)nc1SCC(=O)c1cccs1 | -10.2% | –
4 | CCOc1ccc(S(=O)(=O)NCc2ccc3c(c2)OCO3)cc1C | 1.24% | –
5 | CCCCN1C(SCC(=O)N2CCCC2)=NS(=O)(=O)c2ccccc21 | 4.21% | –
6 | CCN(CC)C(=O)CSc1ncc(-c2ccc(Br)cc2)o1 | -26.6% | –
7 | CC(C)NC(=O)c1cccc2c1CCCN2CC(=O)NCCc1ccccc1 | -6.04% | –
8 | CCCCOCCCNC(=O)c1cccc(C#N)c1 | 8.27% | –
9 | CC(C)c1ccc(OCC(=O)Nc2ccc(C(=O)N(C)C)cc2)cc1 | 4.6% | –
10 | O=S1(=O)CC(N2CCN(CCO)CC2)CN1Cc1cn(Cc2cccc(Cl)c2)nn1 (stereo not given) | – | 7.08 µM (active)
11 | COc1ccc(C2CCCCCN2C(=O)CCn2ncc(=O)c3ccccc32)cc1 (stereo not given) | 1.87% | –
12 | CSc1ccccc1C(=O)NC(C)c1ccccc1 (stereo not given) | -1.43% | –
13 | O=C(NCc1ccccc1)c1cc(-c2cccc(Cl)c2)on1 | -22% | –
14 | CCOc1ccccc1NC(=O)C1CCN(S(=O)(=O)c2c(C)nn(C)c2C)CC1 | 24.8% | –
15 | CCN(c1ccc(Cl)cc1)S(=O)(=O)c1nnc(NC(=O)c2ccco2)s1 | -23.8% | –
16 | O=C(CSc1ncnc2sc3c(c12)CCCC3)Nc1ccc(F)cc1 | -0.335% | –
17 | Cc1nc(C)c(C(=O)N2CCC(N3C(=O)C4(CCCC4)C3c3ccccc3)CC2)s1 (stereo not given) | 58% | –
18 | N#CC1=C(N)Oc2[nH]c(=S)[nH]c(=O)c2C12C(=O)Nc1ccccc12 (stereo not given) | – | 14.1 µM (active)
19 | CCOC(=O)c1ccc(NC(=O)c2c(NCc3cccs3)sc3c2CCCC3)cc1 | -28.7% | –
20 | COc1cccc(C2/C(=C(/O)c3ccc(F)cc3)C(=O)C(=O)N2CCN(C)C)c1 (stereo not given) | 22.4% | –
21 | CCOC(=O)C1(C(F)(F)F)N=C(c2ccc(OC)cc2)OC(N(C)C)=N1 (stereo not given) | 0.631% | –
22 | CC(C)CC(CC(C)C)=NNC(=O)COc1ccc(C#N)cc1 | -15.3% | –
23 | O=C(c1ccc2c(c1)OCO2)N1CCC2(CC1)NC(=O)N(c1ccccc1)N2 | – | 5.01 µM (active)
24 | Cc1cc2oc(=O)cc(COC(=O)c3cc(S(=O)(=O)N(C)C)ccc3NCCO)c2cc1C | -22% | –
25 | O=C(CSc1nncn1-c1ccccc1F)Nc1ccccc1C(=O)Nc1ccccc1 | 14% | –

Row | SMILES | activity change, negative = inhibition | Potency
26 | COCCN1C(=O)C(=O)/C(=C(/O)c2ccc(S(=O)(=O)N3CCCCC3)cc2)C1c1ccc(OC)c(OC)c1 (stereo not given) | – | 14.1 µM (active)
27 | Cc1cccnc1NC(=O)c1ccc2nc(C)c(C)nc2c1 | 14.6% | –
28 | O=[N+]([O-])c1ccc(Oc2ccc3ccncc3c2)cc1C(F)(F)F | 36.3% | –
29 | Cc1oc(C)c2c(=O)cc(-c3ccc4c(c3)OCO4)cc(OC(=O)c3ccc(Cl)cc3)c12 | 6.01% | –
30 | O=C(NCCc1ccccn1)c1nc(Cn2cc([N+](=O)[O-])cn2)no1 | 1.76% | –
31 | Cc1[nH]n(C)c(=O)c1C(=O)c1c(-c2c(Cl)cccc2Cl)noc1C | -37.5% | –
32 | CNC(=O)c1ccc(-c2nc(CN3CCN(S(=O)(=O)c4ccc(C)c(C)c4)CC3)c(C)o2)cc1 | 20.4% | –
33 | CCOC(=O)c1cccc(NC(=O)C2=Cc3ccccc3OC=C2)c1 | -0.337% | –
34 | COC(=O)C1=C(C)N(C)C(C)=C(C(=O)OC)C1c1cccc(Br)c1 | 34.3% | –
35 | COc1ccc(/C(O)=C2\C(=O)C(=O)N(Cc3ccco3)C2c2ccc(OC)cc2OC)cc1 (stereo not given) | – | 14.1 µM (active)
36 | O=C(CCc1ccccc1)Nc1ccc(Cl)c(C(F)(F)F)c1 | -15.2% | –
37 | NC(=O)C1CCN(C(=O)c2ccc3c(=O)n(Cc4cccc(Br)c4)c(=S)[nH]c3c2)CC1 | – | 44.7 µM (active)
38 | C[N+](C)(C)CC#CCCCC#CC[N+](C)(C)C | – | 11.2 µM (active)
39 | O=C(NC(=O)c1ccccc1N1CCCCC1)Nc1ccc(Br)cc1 | 5.64% | –
40 | CC(=O)c1sc(Nc2ccc(C)c(C)c2)nc1C | -9.89% | –
41 | CCN(CC)C(=O)[C@@H]1CCC[C@@H](NS(C)(=O)=O)CN(C)C(=O)C1 | -7.85% [at 176 µM] | –
42 | O=C(O)COc1ccc(-c2nccc3c2C(=O)N(Cc2c[nH]c4ccccc24)CC(COc2ccc(F)c(F)c2)O3)cc1 (stereo not given) | 6.07% | –
43 | CCC(C(=O)Nc1c(C)cccc1C)n1c(-c2cc(C)cs2)nc2ccccc21 (stereo not given) | -4.84% | –
44 | CCCCN(C)C(=O)CCNC(=O)Cn1cnc2sc3c(c2c1=O)CCCC3 | 1.19% | –
45 | CCc1n[nH]c(=S)n1/N=C/c1c[nH]c2ccc(Br)cc12 | – | 15.8 µM (active)
46 | CC(C)CCNc1nc(-c2ccc(S(=O)(=O)N3CCOCC3)cc2)cs1 | -5.58% | –
47 | COc1ccc(CCNc2ncnc3c2cnn3-c2ccc(C)cc2)cc1 | – | 28.2 µM (active)
48 | CCc1sc(C(=O)NC(C)C)cc1C | -26.1% | –
49 | C=CCOc1ccc(NC(=O)c2ccncc2)cc1 | -6.7% | –
50 | CCN1/C(=C\c2ccc3ccccc3[n+]2CC)Sc2cc(C)ccc21 | – | 35.5 µM (active)
